From article PMC9838217, “Structure of SALL4 zinc finger domain reveals link between AT-rich DNA binding and Okihiro syndrome”
Substitutions are numbered along the chain they refer to.

Legend:
[1] = biological target: T1, SALL4 ZFC4 R900W (HT-SELEX) (Mus musculus, UniProt Q8BX22 870-940, R900W); assay: HT-SELEX; high values mean tight binding; conditions: protein: recombinant; vector His6-GST; dsDNA, one strand shown
T1 sequence: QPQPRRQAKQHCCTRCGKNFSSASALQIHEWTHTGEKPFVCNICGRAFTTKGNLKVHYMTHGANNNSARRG
Procedure, shortened: (§1)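 A 100 µl reaction of 10 mM Tris–HCl pH 7.5, 50 mM NaCl, poly(dI-dC) and DTT held purified recombinant mouse SALL4 zinc finger cluster 4 (residues 870–940, 1 µg) and library DNA (1.5 µg first cycle, 200 ng later) for 10 min at room temperature. Complexes captured on Ni2+ beads were washed, PCR-amplified and reselected for up to 6 cycles, in triplicate, then MiSeq-sequenced and scanned for 6-mers. Binding signal is the read fraction of each canonical k-mer expressed as fold change over the initial random library.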

[2] = biological target: T2, SALL4 ZFC4 G921D (HT-SELEX) (Mus musculus, UniProt Q8BX22 870-940, G921D); assay: HT-SELEX; high values mean tight binding; conditions: protein: recombinant; vector His6-GST; dsDNA, one strand shown
T2 sequence: T1 sequence with W31R, G52D
Procedure, shortened: as §1

Row | Sequence | binding signal [1] [fold-change vs cycle 0] | binding signal [2] [fold-change vs cycle 0]
1 | GGGCGA | 0.127 ± 0.00943 | 0.251 ± 0.0728
2 | CGCTCC | 0.165 ± 0.00419 | 0.29 ± 0.0821
3 | CCTCCG | 0.252 ± 0.0142 | 0.367 ± 0.0686
4 | CGTCCC | 0.238 ± 0.0171 | 0.351 ± 0.0721
5 | ATCGCC | 0.24 ± 0.00657 | 0.401 ± 0.088
6 | CACCGC | 0.132 ± 0.00669 | 0.239 ± 0.0797
7 | ACGAAT | 1.26 ± 0.0589 | 1.24 ± 0.0791
8 | AGCCCA | 0.323 ± 0.00919 | 0.465 ± 0.0703
9 | ACAGGC | 0.338 ± 0.0213 | 0.472 ± 0.0921
10 | CCGCGC | 0.0273 ± 0.00598 | 0.0941 ± 0.0469
11 | GTCGCA | 0.215 ± 0.0161 | 0.341 ± 0.0831
12 | CTCGGC | 0.127 ± 0.0136 | 0.231 ± 0.0599
13 | CGCGCG | 0.0217 ± 0.00502 | 0.0939 ± 0.0507
14 | ACGCGC | 0.0585 ± 0.00894 | 0.159 ± 0.07
15 | GCGGAC | 0.125 ± 0.0161 | 0.239 ± 0.0553
16 | CGACCC | 0.172 ± 0.00839 | 0.317 ± 0.0852
17 | CCGGGC | 0.0594 ± 0.00905 | 0.152 ± 0.0608
18 | GGGCCA | 0.129 ± 0.0234 | 0.254 ± 0.0851
19 | ACGCCG | 0.0708 ± 0.0067 | 0.183 ± 0.0752
20 | CAACGC | 0.263 ± 0.00747 | 0.409 ± 0.0649
21 | GGGGAC | 0.299 ± 0.0209 | 0.403 ± 0.0552
22 | CCCACC | 0.282 ± 0.00918 | 0.397 ± 0.0572
23 | GCAGCA | 0.247 ± 0.0238 | 0.368 ± 0.0645
24 | CCGAGG | 0.251 ± 0.0139 | 0.375 ± 0.0741
25 | GACGCC | 0.116 ± 0.00704 | 0.225 ± 0.0674
26 | AGCCGC | 0.0699 ± 0.00939 | 0.174 ± 0.0601
27 | GCGCGA | 0.0544 ± 0.00435 | 0.152 ± 0.0576

Row | Sequence | binding signal [1] [fold-change vs cycle 0] | binding signal [2] [fold-change vs cycle 0]
28 | GACCGC | 0.124 ± 0.0133 | 0.245 ± 0.0713
29 | CCGGCG | 0.0367 ± 0.00313 | 0.128 ± 0.0641
30 | AGCCGG | 0.121 ± 0.00957 | 0.244 ± 0.0663
31 | GACGGC | 0.105 ± 0.00605 | 0.211 ± 0.0714
32 | GGAATA | 1.41 ± 0.0506 | 1.35 ± 0.0751
33 | GTCCGA | 0.371 ± 0.00646 | 0.506 ± 0.055
34 | CTGGGC | 0.152 ± 0.021 | 0.273 ± 0.0783
35 | ACGGGC | 0.131 ± 0.00526 | 0.241 ± 0.0805
36 | CAGGCC | 0.16 ± 0.0134 | 0.277 ± 0.0643
37 | AGCCAG | 0.361 ± 0.0134 | 0.485 ± 0.0483
38 | CGCCAG | 0.103 ± 0.00325 | 0.214 ± 0.0676
39 | CACGGC | 0.114 ± 0.0156 | 0.228 ± 0.0664
40 | GCCAGA | 0.289 ± 0.0233 | 0.414 ± 0.0657
41 | CTCGCC | 0.139 ± 0.00418 | 0.273 ± 0.0725
42 | AGCCGA | 0.263 ± 0.0162 | 0.384 ± 0.065
43 | CCCAGG | 0.297 ± 0.008 | 0.401 ± 0.05
44 | CTGGCC | 0.139 ± 0.00982 | 0.255 ± 0.0712
45 | GCCCGC | 0.0368 ± 0.00404 | 0.115 ± 0.0587
46 | ACACGC | 0.297 ± 0.0275 | 0.43 ± 0.0602
47 | AGCTGC | 0.284 ± 0.0104 | 0.414 ± 0.0709
48 | TCGCCA | 0.213 ± 0.00577 | 0.371 ± 0.0688
49 | GGCCAC | 0.126 ± 0.019 | 0.253 ± 0.0792
50 | GTGCCA | 0.266 ± 0.0277 | 0.416 ± 0.0672
51 | AGCGAC | 0.253 ± 0.0224 | 0.41 ± 0.0789
52 | AGAGCC | 0.335 ± 0.0199 | 0.505 ± 0.0782
53 | AAGCGG | 0.29 ± 0.026 | 0.396 ± 0.0731
54 | ACGCGG | 0.111 ± 0.0165 | 0.205 ± 0.0613

Row | Sequence | binding signal [1] [fold-change vs cycle 0] | binding signal [2] [fold-change vs cycle 0]
55 | CCCAGC | 0.179 ± 0.0134 | 0.297 ± 0.0797
56 | AGCGGC | 0.0644 ± 0.00817 | 0.177 ± 0.0591
57 | ATGCGC | 0.153 ± 0.00714 | 0.28 ± 0.0818
58 | GAGCCC | 0.184 ± 0.0121 | 0.331 ± 0.0823
59 | GAGCGC | 0.088 ± 0.00871 | 0.196 ± 0.0698
60 | CGAGCC | 0.138 ± 0.0111 | 0.272 ± 0.0858
61 | ACGCAC | 0.27 ± 0.0299 | 0.404 ± 0.0719
62 | CTTCGC | 0.34 ± 0.0357 | 0.455 ± 0.0772
63 | AAGCGC | 0.162 ± 0.0133 | 0.302 ± 0.0877
64 | GCCGCA | 0.0591 ± 0.00535 | 0.149 ± 0.0608
65 | GCCCAC | 0.151 ± 0.00605 | 0.271 ± 0.0717
66 | CAGCGG | 0.136 ± 0.019 | 0.242 ± 0.0833
67 | GCATTA | 1.09 ± 0.0461 | 1.15 ± 0.019
68 | CGAGGC | 0.149 ± 0.0127 | 0.271 ± 0.0651
69 | AAGGGC | 0.343 ± 0.00573 | 0.488 ± 0.064
70 | CGGCGA | 0.077 ± 0.0153 | 0.177 ± 0.0705
71 | GGAGCC | 0.187 ± 0.00654 | 0.319 ± 0.0566
72 | AGCCCC | 0.191 ± 0.0184 | 0.329 ± 0.0672
73 | ACGACG | 0.31 ± 0.0104 | 0.425 ± 0.0391
74 | GCGTAC | 0.308 ± 0.00417 | 0.455 ± 0.0643
75 | AGTGGC | 0.299 ± 0.0198 | 0.455 ± 0.0604
76 | GCTGGA | 0.37 ± 0.0454 | 0.484 ± 0.0925
77 | AGGCCA | 0.313 ± 0.0175 | 0.446 ± 0.0657
78 | ACGGCA | 0.221 ± 0.00749 | 0.353 ± 0.0815
79 | CGACCG | 0.146 ± 0.0139 | 0.263 ± 0.0799
